Results reported in PubChem BioAssay AID624483 (NMMLSC, 2012).
Out of some 360,000 compounds screened, about 11,000 (3.1%) were called active. About 2% were inconclusive and are not listed. Many of the other results were omitted from the sample, so actives are more common in it than they were. Unmarked numbers belong to inactive results. Rule as the data show it: active = fluorescence intensity above about 16000; inconclusive = no clear call, values can overlap the other calls; inactive = below that.

assay: compound fluorescence in toxin protease inhibitor counterscreen, primary screen, artefact control for toxin protease inhibitor project, biochemical, multiplex microsphere, HTS (AID 624483); details: compound autofluorescence counterscreen, microsphere flow cytometry; stronger effect = higher value

Structure (SMILES)	fluorescence intensity
O=c1[nH][nH]c2c1[C@H](c1ccc(Cl)cc1)O[C@H](CCc1ccccc1)C2	5920
Cn1c(=O)c2c(nc(NCCNC(=O)c3ccco3)n2Cc2ccccc2F)n(C)c1=O	5330
COc1ccc(OC)c(CN2C(=O)CCC2(C)C(=O)NC2CCCCCC2)c1 (centres undefined)	23000 (active)
COc1ccc(-c2[nH]nc3c2C(c2ccncc2)C(C#N)=C(N)O3)cc1 (centres undefined)	3830
CCCCNC(=O)C[C@@H]1C[C@@]2(C(=O)OCC)CCC=C2N(Cc2ccco2)C1=O	6060
O=C1c2ccccc2C(=O)N1c1ccccc1S(=O)C(F)(F)F (centres undefined)	2440
CCN(CC)C(=O)CSc1ncnc2c1cnn2-c1ccccc1	3150
CC(C)Oc1ccc(CN2CCC2(C)C(=O)NCc2ccc(C(F)(F)F)cc2)cc1 (centres undefined)	4110
COc1cccc(Cn2cc(/C=N/NC(=O)c3cc(O)cc(O)c3)c3ccccc32)c1	5960
COc1ccc(CCC(C)N2CCc3ccccc3C2)cc1 (centres undefined)	3950
Cn1c(CN2CCOCC2)nc2cc(NC(=O)c3ccc(Cl)cc3)ccc21	4450
Nc1ncnc2c1ncn2[C@@H]1O[C@H](C(=O)NCC(F)(F)F)[C@@H](O)[C@H]1O	5880
CCCC(=O)N1CCC1(C)C(=O)NCc1ccc(C(C)C)cc1 (centres undefined)	3880
COCCOC(=O)C1=C(C)NC(=O)NC1c1cc2c(cc1Br)OCO2 (centres undefined)	3890
Cc1cccc(OCCNC(=O)CSc2ccc(C(F)(F)F)cc2[N+](=O)[O-])c1	2620
Fc1cccc(Cc2c(-c3cccc(Cl)c3)nc3ccc(Br)cn23)c1	19700 (active)
Cc1ccc(OCCCC(=O)Nc2ccc(N3CCOCC3)cc2)cc1	2550
O=C(NCc1ccccc1Cl)C1CCCO1 (centres undefined)	4090
O=C(CN1CCN(S(=O)(=O)c2ccc(Cl)s2)CC1)NCc1ccc(Cl)cc1	19600 (active)
CCCn1cc(SCC(N)=O)c2ccccc21	6190
CCOC(=O)c1c(CN2CCOCC2)n(-c2ccccc2)c2ccc(O)cc12	16500 (active)
Cc1cc(C)c2cc(CN(Cc3cccs3)Cc3nnnn3CC3CCCO3)c(=O)[nH]c2c1 (centres undefined)	11000
CCOC(=O)c1c(C)n(C)c2ccc(OC)c(NS(=O)(=O)CC)c12	2300
CCC(C)NC(=O)CSC1=Nc2ccccc2C2=NC(CCC(=O)NCc3ccco3)C(=O)N12 (centres undefined)	19500 (active)
